# Out of some 69,000 compounds screened, about 8,600 (12%) showed an effect of 50% or more. What follows is part of a selection rich in strong results, with near analogues and random picks from the rest.
# System: Plasmodium berghei
# Test: Screen against P. berghei liver stage (PbLuc), transformed with Luciferase, at 10uM
# Format: functional, HepG2
# Conditions: tested at 10 uM
row,Structure (SMILES),INHIBITION [%]
1,Cc1cccnc1CN(C)c1ncnc2[nH]ccc12,-76.9
2,NC(=O)C1CCCN(Cc2ccc(C(=O)Nc3cnns3)cc2)C1 (configuration not stated),40.15
3,O=C1CC2(CCN(C(=O)c3cccc(Cl)c3)CC2)CN1,55.7
4,CCC1(CC)CC(=O)N(CC(O)c2cccc(Br)c2)C1=O (configuration not stated),-8
5,Cn1ncc2c1CCCC2NCc1cccc(F)c1 (configuration not stated),4.71
6,c1ccc(-c2nnc3sc(CCN4CCCC4)nn23)cc1,54.3
7,O=C(c1cnccn1)N1CCN2C[C@H](OCc3ccccc3)C[C@H]2C1,11
8,COc1ccc(Oc2ncccc2C(F)(F)F)cc1CN1CCCC1,66.6
9,O=C(C1CCCC1)N1CC2(CCN(C3COC3)CC2)Cc2ccccc21,53.2
10,c1cc(C2CC2)n2cnc(C3CN(Cc4nccs4)CCO3)c2c1 (configuration not stated),15.7
11,CN(C)CCCNC(=O)C1CC(=O)N(c2n[nH]c3cccc(F)c23)C1 (configuration not stated),14.6
12,Cc1ccc(NC2CCN(C(=O)c3cc(C)sc3C)CC2)nn1,9.14
13,O=C(NC1CC1)N1CCc2ccc(=O)n(CC3CC3)c2CC1,-55.2
14,Cc1cccc(N2N=C(C(=O)NC(C)Cc3ccco3)CCC2=O)c1 (configuration not stated),32
15,Cn1c(CNCC2CCCN2c2cccnn2)nc2ccccc21 (configuration not stated),-0.113
16,CC1(C)C(C(=O)NCCC2CN(Cc3c[nH]cn3)CCO2)C1(C)C (configuration not stated),55.5
17,CCCn1cc(Cl)c(C(=O)N2C[C@@H](O)[C@H](Oc3ccccc3)C2)n1,-10.55
18,COC(=O)CC(c1ccc(OC)c(O)c1)c1oc(C)cc(=O)c1O (configuration not stated),3.31
19,Cc1ccc(CNC(=O)CN2CCOC(Cn3cccn3)C2)s1 (configuration not stated),-45.4
20,CCn1c(=O)nc(N)c2c(-c3ccc(OC)cc3)csc21,23.9
21,O=C(c1ccc2c(c1)[nH]c(=O)n2C1CCCC1)N1CC(O)C1,44.3
22,Cc1nc(CN(C)c2nc3c(cnn3C(C)(C)C)c(=O)[nH]2)cs1,36.2
23,COc1ccnc(N2CCN(C(=O)Cc3ccsc3)CC2)n1,-47.6
24,CN1CCN(C(=O)c2cc[nH]c(=O)c2)Cc2ccccc21,20
25,Cn1cccc1C(=O)N1CCC2(CCCN(CC3CCC3)C2=O)C1 (configuration not stated),53.6
26,Cc1cc(N2CCCC3(CN(C)C(=O)O3)C2)c2cc3c(cc2n1)OCO3 (configuration not stated),28.6

row,Structure (SMILES),INHIBITION [%]
1,NC(=O)c1ccc(N2CCCCC2)c(NC(=O)c2ccc(F)cc2F)c1,89.1
2,Cc1nn(C)c(Cl)c1C1CCCN1C(=O)c1cccc(C#N)c1 (configuration not stated),-38.7
3,CCC(C)(C)N(C)CCOc1cccc(S(C)(=O)=O)c1,23.2
4,CN(Cc1cnn(C)c1)C(=O)CN1CCCC(Cn2cncn2)C1 (configuration not stated),7.67
5,CC(C)Cc1cc(NC(=O)c2n[nH]c3ccccc23)n(C)n1,56.6
6,CCc1cc(NC2CCS(=O)(=O)C2)nc(N2CCCCC2)n1 (configuration not stated),52.6
7,COc1ccc(OC)c(-c2nc(CN(C)Cc3nonc3C)c(C)o2)c1,-28
8,Cn1cc(C2CCCN2Cc2csc(Cc3ccccc3)n2)cn1 (configuration not stated),35.9
9,CN(C)Cc1nnn2c1CN(Cc1cccnc1)CCC2,-21.1
10,CN1CCN(c2ncc(-c3cnccn3)c([C@H]3CCCO3)n2)CC1,14.7
11,O=C(NCC(F)(F)F)c1ccncc1,-6.67
12,CC1(C)CNC(=O)c2nc(CCN3CCC(O)CC3)[nH]c2C1,53.3
13,CCc1nc2n(n1)CC(NCCC(=O)Nc1cc(C)on1)CC2 (configuration not stated),7.08
14,COCCN1C(=O)CCC12CCN(C(=O)CC1CC1)CC2,21.6
15,Cc1cc(C(=O)Nc2ccc3oc(=O)n(CCN(C)C)c3c2)c(C)o1,69.7
16,Cc1nnc(C(NS(=O)(=O)c2cc(C#N)ccc2C)C(C)C)[nH]1 (configuration not stated),49.1
17,c1ccc(C2CN(CCc3ccncc3)CCO2)cc1 (configuration not stated),6.12
18,Cc1ncsc1CCN(C)C(=O)c1ccc(Cn2cnnn2)cc1,-0.448
19,CN1CC(C(=O)Nc2ccc(OCC(F)(F)C(F)F)nc2)CC1=O (configuration not stated),-14.6
20,Cc1cc(NC(=O)NCCO)nn1-c1ccc(Cl)cc1Cl,60.5
21,Fc1cnc(N2CCCn3cnc(COc4cccnc4)c3C2)nc1,4.68
22,COCCC1(C(=O)O)CCCN(c2cc(C)c3ccccc3n2)C1 (configuration not stated),20.2
23,Cc1cccc(C(=O)N2CCN(c3ccc(-n4cccc4)nn3)CC2)c1,51.5
24,NC(=O)CSCCC(=O)NCC1CC1,-0.71
25,CC(=O)N1CCN(Cc2c(C)sc3ccccc23)CC(O)C1 (configuration not stated),35.4
26,CC(O)CN1CCC(CNCc2cccc(Cl)c2)CC1 (configuration not stated),24

row,Structure (SMILES),INHIBITION [%]
1,COc1cccc(-c2noc(CN3CCOCC3C)n2)c1 (configuration not stated),-7.35
2,O=C(NCCOc1ncc(Cl)cc1Cl)c1ccoc1,24.6
3,COCC(=O)N1CCn2c(Cn3cncn3)cnc2C1C (configuration not stated),36.2
4,CC(C)[C@H](Nc1nc(C2CCCC2)nc2c1cnn2C)C(N)=O,28.5
5,Cc1ncsc1-c1nnc(C2CCN(Cc3cccc(F)c3F)CC2)o1,54.5
6,Cc1cc(C(=O)N2CCCC(n3cncn3)C2)no1 (configuration not stated),11.235
7,CCC(CNC(=O)c1ccc(Br)o1)N1CCc2ccccc2C1 (configuration not stated),16.8
8,Cn1c2ccccc2c2ncn(CCCN3CCOCC3)c(=O)c21,29.1
9,CNc1nc2c(c(C(=O)N3CCCC3)n1)CN(C(=O)c1cccs1)CC2,-37.9
10,COc1ccccc1NCc1cscn1,27.5
11,CC(C)C(C(=O)N1CCC2(CC1)CN(C)C(=O)O2)c1ccccc1 (configuration not stated),56.3
12,COc1cc(Cc2nc3c([nH]2)CC(C)(C)CNC3=O)cc(OC)c1,59.4
13,Cc1ncsc1CN1C[C@@H]2CC[C@H]1CN(Cc1ccccc1)C2,15.5
14,COCC1CCN(CCCc2cn[nH]c2)CC1,30.8
15,CC(C)(C)C(=O)N[C@H]1CC[C@H](Nc2nccc(-c3ccncc3)n2)C1,18.7
16,Cc1ccc(-c2cc(C(=O)N(C)Cc3noc4c3CCCC4)[nH]n2)s1,-14.3
17,CCC1=N[C@@]2(CC[C@@H]3CN(C(=O)NCc4ccccc4C)C[C@@H]32)C(=O)N1,70.7
18,CCOc1nc2cnccc2n(CC(=O)NCc2ccco2)c1=O,46.7
19,O=C(CC1[C@H]2CN(C(=O)c3cccnc3)C[C@@H]12)Nc1cccnc1 (some centres not stated),34.6
20,CN(CCC#N)C(=O)CN1CCCC1c1ccsc1 (configuration not stated),10.5
21,CCOC(C)c1noc(CN2CCNCC2)n1 (configuration not stated),31.2
22,Cc1nc(-c2ccccc2)sc1CSCCS(C)(=O)=O,20.1
23,CC(C)c1nc(C2CCCN2C(=O)c2ccc(C#N)cn2)no1 (configuration not stated),22.9
24,CN(C)CCN(C)C[C@@H]1CN(C(=O)NC2CCCC2)C[C@@H]1CO,27.4
25,Cc1cccc(CN2CCc3onc(CN(C)C)c3C2)n1,-14.2

# — ChEMBL document CHEMBL4513216, “Probing the Open Global Health Chemical Diversity Library for Multistage-Active Starting Points for Next-Generation Antimalarials” (ACS Infect Dis, 2020)
